Bioassay records (PubChem BioAssay)
KCNQ2 block = inhibitors of rat KCNQ2 potassium channel | 310,000 compounds, 1.1% hits | B-score at 10 µM | AID 2156 | CHO-K1 KCNQ2, FluxOR thallium flux, 20 min; hits give low values | O88943;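 active means fluorescence ratio B-score at most minus 3 library SDs, with starting brightness B-score within 2 library SDs, cut at about -5.5 in these data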
Target sequence (O88943 whole entry, looked up): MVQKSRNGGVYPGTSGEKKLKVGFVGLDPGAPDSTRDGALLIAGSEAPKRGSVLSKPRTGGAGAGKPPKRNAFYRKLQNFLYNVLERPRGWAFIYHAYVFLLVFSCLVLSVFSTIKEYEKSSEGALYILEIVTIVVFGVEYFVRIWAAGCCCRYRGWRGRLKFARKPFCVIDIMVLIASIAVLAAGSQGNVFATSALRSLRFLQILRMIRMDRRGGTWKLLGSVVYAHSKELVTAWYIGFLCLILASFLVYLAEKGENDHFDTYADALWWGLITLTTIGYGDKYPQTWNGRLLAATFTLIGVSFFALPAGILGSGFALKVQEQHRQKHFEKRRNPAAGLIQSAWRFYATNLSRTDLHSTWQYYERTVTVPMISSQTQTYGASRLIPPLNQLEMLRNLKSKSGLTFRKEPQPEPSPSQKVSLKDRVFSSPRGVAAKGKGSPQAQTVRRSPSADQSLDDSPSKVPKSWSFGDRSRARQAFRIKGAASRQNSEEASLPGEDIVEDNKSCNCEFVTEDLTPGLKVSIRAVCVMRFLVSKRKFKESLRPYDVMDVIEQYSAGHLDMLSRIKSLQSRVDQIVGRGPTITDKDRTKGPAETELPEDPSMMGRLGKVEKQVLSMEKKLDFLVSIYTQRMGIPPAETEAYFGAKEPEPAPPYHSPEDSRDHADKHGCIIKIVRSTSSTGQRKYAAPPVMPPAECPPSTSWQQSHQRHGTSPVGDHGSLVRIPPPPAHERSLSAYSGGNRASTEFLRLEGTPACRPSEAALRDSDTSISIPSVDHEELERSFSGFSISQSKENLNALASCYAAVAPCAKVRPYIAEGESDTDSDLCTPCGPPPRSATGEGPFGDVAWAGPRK
KCNQ2 enhance = KCNQ2 (rat) channel potentiation; B-score at 10 µM; CHO-K1 KCNQ2, FluxOR thallium flux fluorescence; hits give high values; 310,000 compounds, 0.54% hits; AID 2239;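 active means fluorescence ratio B-score at least 3 SD of library B-scores, with initial fluorescence B-score within 3 of them, cut at about 5.3 in these data; same plate scores as AID 2156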;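 further: B-score of peak minus minimum over baseline fluorescence ratio after K+ and Tl+ stimulus; positive B-score means potentiation of KCNQ2 with more thallium influx and brighter signal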
KCNQ2 block conf = confirmation of rat KCNQ2 potassium channel inhibitors. shares compounds with KCNQ2 block. KCNQ2-expressing cells, thallium flux, inhibition; hits give low values. activity change, negative = inhibition, % at 10 µM. 1,000 compounds, 57% hits
KCNQ1 spec = selectivity of KCNQ2 inhibitors against human KCNQ1; 1,000 compounds, 15% hits; KCNQ1-expressing cells, FluxOR thallium flux fluorescence; hits give low values; activity change, negative = inhibition, % at 10 µM; shares compounds with KCNQ2 block;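 active means activity change at least 3 SD of negative controls below their mean in both duplicate wells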;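 further: CHO cells stably transfected with KCNQ1 and depolarized by potassium stimulus; peak minus minimum fluorescence over baseline after thallium addition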
CHO Tl ctr = activity in parental CHO cells lacking KCNQ2; AID 493029; 1,000 compounds, 14% hits; thallium flux counter-screen; hits give low values; shares compounds with KCNQ2 block; activity change, % at 10 µM
KCNQ2 inh confirm = blocks rat KCNQ2 current in automated patch clamp; AID 588531; shares compounds with KCNQ2 block; calls only at 10 µM; 550 compounds, 49% hits; KCNQ2-expressing cells
Large screens that a line does not name were inactive (follow-up assays come after a bar, where shown). Hits are enriched below; roughly 1.6% of the tested compounds scored in any of these assays. Unless noted, how the calls were made is not given here.

Cc1ccccc1C(=O)O/N=C(\N)c1ccccc1	none (no result: KCNQ2 enhance)
Cc1ccc(NC(=O)C(OC(=O)c2cc(C)oc2C)c2ccccc2)cc1 (centres undefined)	none (no result: KCNQ2 enhance)
CCC(OC(=O)CN1C(=O)C(=O)c2ccccc21)C(=O)Nc1ccc(S(N)(=O)=O)cc1 (centres undefined)	none
CCOC(=O)CSc1nc(C)c2ccccc2n1	none
COc1ccc(-c2nnc(SCc3cccc(C#N)c3)o2)cc1	none
Cc1ccc(S(=O)(=O)/N=C(/NC(=S)Nc2ccccc2)c2ccccc2)cc1	none (no result: KCNQ2 enhance)
COc1cccc(OC)c1C(=O)Nc1ccccc1NC(=O)c1c(OC)cccc1OC	none
Cc1ccccc1CS(=O)(=O)CCC(=O)NCCCN1CCN(c2ccccc2F)CC1	none
Cn1cnnc1SCC(=O)N1CCC(Cc2ccccc2)CC1	none
O=c1c2ccccc2sn1-c1ccccc1	none (no result: KCNQ2 enhance)
CCOC(=O)N1CCN(C(=O)c2ccc3c(c2)N(Cc2ccccc2)CCS3)CC1	none (no result: KCNQ2 enhance)
Cc1ccc(CSc2nnc(-c3ccc(NS(=O)(=O)c4ccccc4)cc3)o2)cc1	none (no result: KCNQ2 enhance)
Cc1ccc(NC(CC(=O)c2ccccc2)c2ccc(F)cc2)cc1 (centres undefined)	none (no result: KCNQ2 enhance)
CCOC(=O)c1c(NC(=S)Nc2ccc(F)cc2)sc2c1CCC2	KCNQ2 block -7 | KCNQ2 block conf inactive | KCNQ1 spec inactive | CHO Tl ctr inactive
O=C(Cn1nnc(-c2ccccc2)n1)OCc1ccccc1	none
O=S(=O)(c1ccc2ccccc2c1)N(CC(O)COCc1ccco1)c1ccccc1 (centres undefined)	KCNQ2 block -8.9 | KCNQ2 block conf -20% | KCNQ1 spec inactive | CHO Tl ctr inactive | KCNQ2 inh confirm active
CC(C)OC(=O)c1cn(-c2ccccc2)nc1-c1ccco1	none (no result: KCNQ2 enhance)
O=C(/C=C/c1cccc(OCc2ccccc2)c1)c1cccnc1	KCNQ2 block -6.8 | KCNQ2 block conf -29% | KCNQ1 spec inactive | CHO Tl ctr inactive | KCNQ2 inh confirm inactive
CCN(CC)CC(=O)Nc1sc(C)cc1C(=O)c1ccccc1	none (no result: KCNQ2 enhance)
COc1ccc(C)cc1NS(=O)(=O)c1ccc(NS(=O)(=O)c2ccc(NC(C)=O)cc2)cc1	none
CC(C)(C)c1ccc(CN(Cc2ccco2)Cc2nnnn2C2CCCC2)cc1	KCNQ2 block -12 | KCNQ2 block conf -24% | KCNQ1 spec inactive | CHO Tl ctr inactive | KCNQ2 inh confirm inactive
COc1cccc(CC(=O)Nc2ccc3nc(C)sc3c2)c1	none (no result: KCNQ2 enhance)
COc1ccc(S(=O)(=O)N2CCCCCC2)cc1C(=O)N(C)Cc1ccc(Cl)cc1Cl	KCNQ2 block -8.5 | KCNQ2 block conf inactive | KCNQ1 spec inactive | CHO Tl ctr inactive
CCOC(=O)NC(=O)CSc1nnnn1-c1ccc(C)cc1	none
Cc1ccc(Oc2ncccc2NC(=O)CC(CC(=O)O)c2ccccc2)c2c1CCC2 (centres undefined)	none (no result: KCNQ2 enhance)
Cc1ccc(NC(=O)CSc2n[nH]c(C)c2[N+](=O)[O-])cc1	none
COc1ccccc1CNC(=O)CSc1ccc(Br)cc1	none (no result: KCNQ2 enhance)
Cc1ccsc1C(=O)N1CC=C(c2ccccc2)CC1	none (no result: KCNQ2 enhance)
Cc1ccc(OCc2nc(C#N)c(N3CCN(Cc4ccccc4)CC3)o2)cc1	KCNQ2 block -7.8 | KCNQ2 block conf inactive | KCNQ1 spec inactive | CHO Tl ctr inactive
Cc1c(OCC(=O)NCc2ccncc2)ccc2c3c(c(=O)oc12)CCCC3	none (no result: KCNQ2 enhance)
C=C(C)C1CC=C(C)/C(=N/NC(=O)COc2cccc3ccccc23)C1 (centres undefined)	KCNQ2 block -9.24 | KCNQ2 block conf inactive | KCNQ1 spec inactive | CHO Tl ctr inactive
O=C(COc1ccc(Cl)cc1Cl)N(c1ccccn1)C1CCCCC1	KCNQ2 block -6.92 | KCNQ2 block conf -35.0% | KCNQ1 spec inactive | CHO Tl ctr inactive | KCNQ2 inh confirm active
CCCCC(=O)OCc1nc(N)nc(Nc2ccccc2C)n1	none
N#C/C(=C\c1ccccc1[N+](=O)[O-])C(=O)NC1CCCCC1	KCNQ2 block -6.9 | KCNQ2 block conf -34% | KCNQ1 spec inactive | CHO Tl ctr inactive | KCNQ2 inh confirm active
O=C(OCC(=O)N(Cc1ccccc1)Cc1ccccc1)c1ccccc1NCCO	KCNQ2 block -7.54 | KCNQ2 block conf -33.5% | KCNQ1 spec inactive | CHO Tl ctr inactive | KCNQ2 inh confirm active
Cc1ccc(-c2cc(C(=O)Nc3ccccc3C)c3ccccc3n2)o1	KCNQ2 block -10.2 | KCNQ2 block conf -40.0% | KCNQ1 spec inactive | CHO Tl ctr inactive | KCNQ2 inh confirm active
Cn1c(NCCO)nc2c1c(=O)n(Cc1ccc(F)cc1)c(=O)n2C	none
CCOC(=O)c1c(-c2cccs2)csc1NC(=O)CN(CC)CC	KCNQ2 block -9.9 | KCNQ2 block conf inactive | KCNQ1 spec inactive | CHO Tl ctr inactive
Cc1ccc(-c2cc(-c3ccccc3)nc(Cl)n2)cc1	KCNQ2 block -8.3 | KCNQ2 block conf inactive | KCNQ1 spec inactive | CHO Tl ctr inactive
COc1ccccc1CNC(=O)CSC1=NCCS1	KCNQ2 block -6.8 | KCNQ2 block conf inactive | KCNQ1 spec inactive | CHO Tl ctr inactive
CCOC(=O)CNc1c(-c2ccccc2)nc2ccc(Cl)cn12	KCNQ2 block -7 | KCNQ2 block conf -32% | KCNQ1 spec inactive | CHO Tl ctr inactive | KCNQ2 inh confirm active
O=C(c1cn(-c2ccccc2)nc1-c1cccs1)N(CCO)Cc1ccccc1	KCNQ2 block -7.5 | KCNQ2 block conf inactive | KCNQ1 spec inactive | CHO Tl ctr inactive
CCC(C)Sc1cccc(-c2nc3cc(C)ccn3c2NCc2ccccc2)c1 (centres undefined)	KCNQ2 block -6.7 | KCNQ2 block conf inactive | KCNQ1 spec inactive | CHO Tl ctr inactive
CN(C)S(=O)(=O)c1ccc(C(=O)NNc2nc(-c3ccccc3)c3cc(Br)ccc3n2)cc1	none
COC(=O)c1cccc(Nc2ncnc3ccc(C)cc23)c1	none (no result: KCNQ2 enhance)
CCc1nc(SCC(=O)N2CCOCC2)c2c(=O)n(C)c(=O)n(C)c2n1	none
CC(C(=O)NC1CCCC1)N(C(=O)Cn1nnc(-c2ccc(F)cc2)n1)c1ccccc1F (centres undefined)	none (no result: KCNQ2 enhance)
Cc1sc2nc(SCc3ccccc3)n(Cc3ccco3)c(=O)c2c1C	none (no result: KCNQ2 enhance)
CCOC(=O)c1c(NC(=O)CCc2ccc(CC)o2)sc(C)c1C	KCNQ2 block -8.2 | KCNQ2 block conf inactive | KCNQ1 spec inactive | CHO Tl ctr inactive
O=C(COC(=O)CC1CCCC1)Nc1ccc(OC(F)F)cc1	none
COc1ccc(C2SCC(=O)N2CC23CC4CC(CC(C4)C2)C3)cc1 (centres undefined)	KCNQ2 block -6.9 | KCNQ2 block conf -33% | KCNQ1 spec inactive | CHO Tl ctr inactive | KCNQ2 inh confirm inactive
O=C(Cc1ccccc1)NCc1ccc2c(c1)OCO2	none
CCOC(=O)c1c(-c2ccccc2)oc2ccc(OC(C)C(=O)O)cc12 (centres undefined)	none (no result: KCNQ2 enhance)
O=C(c1cc(-c2ccco2)on1)N1CCN(C(c2ccccc2)c2ccccc2)CC1	KCNQ2 block -7.67 | KCNQ2 block conf -29.0% | KCNQ1 spec inactive | CHO Tl ctr inactive | KCNQ2 inh confirm inactive
COc1cccc(-c2nc(CS(=O)(=O)CC(=O)NC3CCCc4ccccc43)c(C)o2)c1 (centres undefined)	KCNQ2 block -10 | KCNQ2 block conf -32% | KCNQ1 spec inactive | CHO Tl ctr inactive | KCNQ2 inh confirm active
